# Values joined by “and” are separate entries in the source; they are usually repeats but may differ in a detail not shown here. Equal values may be shown once. About 2,000 (36%) of roughly 5,500 compounds were called active. Another 18% or so got no clear call; they are omitted. Some of the results follow. Values without a mark were called inactive. Cut-off read from the data, not from the text of the source: active = normalized growth mostly below about 0.91 (no sharp cut-off); inconclusive = no clear call, values can overlap the other calls; inactive = mostly above about 0.92.
# Experiment: chemical genetic growth profiling, strain panel (AID 1159580);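 note: tested at 20 µM; growth read once vehicle control cultures reached saturation at 30 °C; 1 = growth at the plate median or of vehicle wells; lower values mean less growth of the strain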
# Conditions: S. cerevisiae deletion strains, growth OD
structure (smiles),measurement,setting,value
C/C=C(\C)C(=O)O[C@@H]1c2c(ccc3ccc(=O)oc23)OC(C)(C)[C@@H]1OC(C)=O,normalized growth,"locus YAL013W, strain DEP1, hits give low values",1.01
same,normalized growth,"locus YAL021C, strain ccr4, hits give low values",1.01
same,normalized growth,"locus YAL026C, strain drs2, hits give low values",0.989
same,normalized growth,"locus YAL030W, strain snc1, hits give low values",0.996
same,normalized growth,"locus YBL061C, strain skt5, hits give low values",0.994
same,normalized growth,"locus YBR009C, strain hhf1, hits give low values",1.03
same,normalized growth,"locus YBR021W, strain FUR4, hits give low values",1.03
same,normalized growth,"locus YBR023C, strain chs3, hits give low values",0.987
same,normalized growth,"locus YBR171W, strain sec66, hits give low values",0.98
same,normalized growth,"locus YBR229C, strain ROT2, hits give low values",0.995
same,normalized growth,"locus YBR231C, strain swc5, hits give low values",1
same,normalized growth,"locus YBR279W, strain paf1, hits give low values",1.01
same,normalized growth,"locus YCL011C, strain gbp2, hits give low values",1.01
same,normalized growth,"locus YCL016C, strain dcc1, hits give low values",0.993
same,normalized growth,"locus YCL029C, strain bik1, hits give low values",1.03
same,normalized growth,"locus YCL061C, strain MRC1, hits give low values",0.985
same,normalized growth,"locus YCL069W, strain vba3, hits give low values",1.01
same,normalized growth,"locus YCR088W, strain abp1, hits give low values",0.996
same,normalized growth,"locus YDL005C, strain med2, hits give low values",0.981
same,normalized growth,"locus YDL035C, strain GPR1, hits give low values",0.995
same,normalized growth,"locus YDL040C, strain nat1, hits give low values",0.998
same,normalized growth,"locus YDL074C, strain BRE1, hits give low values",1
same,normalized growth,"locus YDL101C, strain DUN1, hits give low values",1.01
same,normalized growth,"locus YDL134C, strain PPH21, hits give low values",0.974
same,normalized growth,"locus YDL185W, strain tfp1, hits give low values",1.02
same,normalized growth,"locus YDL192W, strain arf1, hits give low values",0.992
same,normalized growth,"locus YDR001C, strain nth1, hits give low values",1.01
same,normalized growth,"locus YDR069C, strain doa4, hits give low values",1
same,normalized growth,"locus YDR101C, strain arx1, hits give low values",1.03
same,normalized growth,"locus YDR137W, strain rgp1, hits give low values",0.842 (active)
same,normalized growth,"locus YDR150W, strain NUM1, hits give low values",0.997
same,normalized growth,"locus YDR159W, strain sac3, hits give low values",0.989
same,normalized growth,"locus YDR162C, strain NBP2, hits give low values",0.983
same,normalized growth,"locus YDR195W, strain ref2",1.06
same,normalized growth,"locus YDR297W, strain sur2, hits give low values",0.995
same,normalized growth,"locus YDR318W, strain mcm21, hits give low values",0.974
same,normalized growth,"locus YDR334W, strain swr1, hits give low values",1
same,normalized growth,"locus YDR335W, strain msn5, hits give low values",1.02
same,normalized growth,"locus YDR388W, hits give low values",1
same,normalized growth,"locus YDR392W, strain spt3, hits give low values",0.762
same,normalized growth,"locus YDR502C, strain sam2, hits give low values",0.991
same,normalized growth,"locus YEL003W, strain gim4, hits give low values",1.01
same,normalized growth,"locus YEL037C, strain rad23, hits give low values",1.01
same,normalized growth,"locus YEL061C, strain CIN8 (second series), hits give low values",1
same,normalized growth,"locus YEL061C, strain CIN8, hits give low values",0.991
same,normalized growth,"locus YER015W, strain faa2, hits give low values",1.01
same,normalized growth,"locus YER016W, strain bim1, hits give low values",0.993
same,normalized growth,"locus YER110C, hits give low values",1.01
same,normalized growth,"locus YER111C, strain swi4, hits give low values",0.994
same,normalized growth,"locus YER155C, strain BEM2 (second series), hits give low values",1.03
same,normalized growth,"locus YER155C, strain BEM2, hits give low values",1.01
same,normalized growth,"locus YER167W, strain BCK2, hits give low values",0.997
same,normalized growth,"locus YFR010W, strain ubp6, hits give low values",1.02
same,normalized growth,"locus YGL078C, strain dbp3, hits give low values",1
same,normalized growth,"locus YGL086W, strain mad1, hits give low values",1.05
same,normalized growth,"locus YGL167C, strain pmr1, hits give low values",0.984
same,normalized growth,"locus YGL173C, strain kem1, hits give low values",0.991
same,normalized growth,"locus YGL227W, strain vid30, hits give low values",0.991
same,normalized growth,"locus YGL240W, strain doc1, hits give low values",0.985
same,normalized growth,"locus YGL248W, strain PDE1, hits give low values",0.993
same,normalized growth,"locus YGL253W, strain hxk2, hits give low values",0.963
same,normalized growth,"locus YGR078C, strain PAC10, hits give low values",1
same,normalized growth,"locus YGR135W, strain pre9, hits give low values",0.987
same,normalized growth,"locus YGR252W, strain gcn5, hits give low values",1
same,normalized growth,"locus YHR013C, strain ard1, hits give low values",0.971
same,normalized growth,"locus YHR027C, strain rpn1, hits give low values",1
same,normalized growth,"locus YHR030C, strain SLT2, hits give low values",0.996 and 0.998
same,normalized growth,"locus YHR079C, strain IRE1 (second series), hits give low values",0.998
same,normalized growth,"locus YHR079C, strain IRE1, hits give low values",1.01
same,normalized growth,"locus YHR094C, strain hxt1, hits give low values",1
same,normalized growth,"locus YHR129C, strain ARP1, hits give low values",1
same,normalized growth,"locus YHR142W, strain chs7, hits give low values",0.987
same,normalized growth,"locus YHR200W, strain rpn10, hits give low values",1.02
same,normalized growth,"locus YIL066C, strain RNR3, hits give low values",0.992
same,normalized growth,"locus YIL073C, strain SPO22, hits give low values",0.989
same,normalized growth,"locus YIL125W, strain kgd1, hits give low values",1.01
same,normalized growth,"locus YIR030C, strain dcg1, hits give low values",0.994
same,normalized growth,"locus YJL092W, strain hpr5, hits give low values",0.99
same,normalized growth,"locus YJL095W, strain BCK1 (second series), hits give low values",0.994
same,normalized growth,"locus YJL095W, strain BCK1, hits give low values",0.956 and 1.05
same,normalized growth,"locus YJL115W, strain asf1, hits give low values",0.995
same,normalized growth,"locus YJL129C, strain trk1, hits give low values",0.953
same,normalized growth,"locus YJL134W, strain LCB3, hits give low values",0.996
same,normalized growth,"locus YJL154C, strain vps35, hits give low values",1.01
same,normalized growth,"locus YJL164C, strain tpk1, hits give low values",1
same,normalized growth,"locus YJL166W, strain qcr8, hits give low values",0.968
same,normalized growth,"locus YJL168C, strain set2, hits give low values",1.01
same,normalized growth,"locus YJL187C, strain SWE1 (second series), hits give low values",1
same,normalized growth,"locus YJL187C, strain SWE1, hits give low values",0.991
same,normalized growth,"locus YJR043C, strain POL32, hits give low values",1.02
same,normalized growth,"locus YJR066W, strain TOR1, hits give low values",0.958
same,normalized growth,"locus YJR075W, strain HOC1, hits give low values",0.993
same,normalized growth,"locus YKL009W, strain mrt4, hits give low values",0.997
same,normalized growth,"locus YKL068W, hits give low values",1.01
same,normalized growth,"locus YKL085W, strain MDH1 (second series), hits give low values",0.991
same,normalized growth,"locus YKL085W, strain MDH1, hits give low values",0.991
same,normalized growth,"locus YKL160W, strain elf1, hits give low values",0.939
same,normalized growth,"locus YKR001C, strain vps1, hits give low values",1.02
same,normalized growth,"locus YKR026C, strain gcn3, hits give low values",0.996
same,normalized growth,"locus YKR091W, strain srl3, hits give low values",0.996
same,normalized growth,"locus YLL001W, strain dnm1, hits give low values",0.972
same,normalized growth,"locus YLL026W, hits give low values",0.992
same,normalized growth,"locus YLL041C, strain sdh2, hits give low values",0.998
same,normalized growth,"locus YLR027C, strain aat2, hits give low values",0.992
same,normalized growth,"locus YLR039C, strain RIC1, hits give low values",0.946
same,normalized growth,"locus YLR058C, strain SHM2, hits give low values",0.995
same,normalized growth,"locus YLR102C, strain apc9, hits give low values",1.01
same,normalized growth,"locus YLR113W, strain HOG1, hits give low values",1.01
same,normalized growth,"locus YLR221C, strain rsa3, hits give low values",0.971
same,normalized growth,"locus YLR258W, strain gsy2, hits give low values",0.997
same,normalized growth,"locus YLR262C, strain YPT6 (second series), hits give low values",0.846 (active)
same,normalized growth,"locus YLR262C, strain YPT6, hits give low values",0.913
same,normalized growth,"locus YLR268W, strain sec22, hits give low values",1.02
same,normalized growth,"locus YLR320W, strain mms22, hits give low values",0.943
same,normalized growth,"locus YLR330W, strain CHS5, hits give low values",1.01
same,normalized growth,"locus YLR342W, strain FKS1 (second series), hits give low values",1.01
same,normalized growth,"locus YLR342W, strain FKS1, hits give low values",0.998
same,normalized growth,"locus YLR357W, strain rsc2, hits give low values",1.04
same,normalized growth,"locus YLR370C, strain arc18, hits give low values",0.996
same,normalized growth,"locus YLR371W, strain rom2, hits give low values",1.02
same,normalized growth,"locus YLR384C, strain iki3, hits give low values",0.988
same,normalized growth,"locus YLR418C, strain cdc73, hits give low values",0.97
same,normalized growth,"locus YML016C, strain PPZ1, hits give low values",0.995
same,normalized growth,"locus YML032C, strain rad52, hits give low values",0.99
same,normalized growth,"locus YML120C, strain ndi1, hits give low values",0.993
same,normalized growth,"locus YML124C, strain tub3, hits give low values",0.988
same,normalized growth,"locus YMR058W, strain fet3, hits give low values",1
same,normalized growth,"locus YMR078C, strain ctf18, hits give low values",1
same,normalized growth,"locus YMR125W, strain sto1, hits give low values",0.967
same,normalized growth,"locus YMR129W, hits give low values",0.992
same,normalized growth,"locus YMR205C, strain PFK2, hits give low values",0.919
same,normalized growth,"locus YMR223W, strain ubp8, hits give low values",0.979
same,normalized growth,"locus YMR231W, strain pep5, hits give low values",0.998
same,normalized growth,"locus YMR307W, strain GAS1, hits give low values",0.929
same,normalized growth,"locus YNL067W, strain RPL9B, hits give low values",0.997
same,normalized growth,"locus YNL071W, strain lat1, hits give low values",0.963
same,normalized growth,"locus YNL153C, strain GIM3, hits give low values",1.02
same,normalized growth,"locus YNL183C, strain NPR1, hits give low values",0.996
same,normalized growth,"locus YNL209W, strain ssb2, hits give low values",1
same,normalized growth,"locus YNL233W, strain BNI4, hits give low values",1.02
same,normalized growth,"locus YNL248C, strain rpa49, hits give low values",0.956
same,normalized growth,"locus YNL250W, strain rad50, hits give low values",1.02
same,normalized growth,"locus YNL271C, strain bni1, hits give low values",1
same,normalized growth,"locus YNL298W, strain CLA4, hits give low values",1.01
same,normalized growth,"locus YNL307C, strain MCK1, hits give low values",1
same,normalized growth,"locus YNL322C, strain KRE1 (second series), hits give low values",0.991
same,normalized growth,"locus YNR049C, strain mso1, hits give low values",0.992
same,normalized growth,"locus YNR052C, strain pop2, hits give low values",0.995
same,normalized growth,"locus YOL006C, strain TOP1, hits give low values",1.04
same,normalized growth,"locus YOL012C, strain htz1",1.21
same,normalized growth,"locus YOL147C, strain pex11, hits give low values",0.996
same,normalized growth,"locus YOR001W, strain rrp6, hits give low values",1.02
same,normalized growth,"locus YOR061W, strain CKA2, hits give low values",0.99
same,normalized growth,"locus YOR069W, strain VPS5, hits give low values",0.995
same,normalized growth,"locus YOR070C, strain gyp1, hits give low values",0.999
same,normalized growth,"locus YOR080W, strain dia2, hits give low values",1.01
same,normalized growth,"locus YOR083W, strain WHI5, hits give low values",0.953
same,normalized growth,"locus YOR106W, strain vam3, hits give low values",0.977
same,normalized growth,"locus YOR136W, strain idh2, hits give low values",1.03
same,normalized growth,"locus YOR144C, strain elg1, hits give low values",1.01
same,normalized growth,"locus YOR184W, strain ser1, hits give low values",0.959
same,normalized growth,"locus YOR231W, strain MKK1, hits give low values",0.991
same,normalized growth,"locus YOR265W, strain rbl2, hits give low values",0.991
same,normalized growth,"locus YOR270C, strain vph1, hits give low values",0.912
same,normalized growth,"locus YOR290C, strain snf2, hits give low values",0.972
same,normalized growth,"locus YOR316C, strain cot1, hits give low values",0.999
same,normalized growth,"locus YPL051W, strain arl3, hits give low values",0.96
same,normalized growth,"locus YPL055C, strain LGE1, hits give low values",1
same,normalized growth,"locus YPL078C, strain atp4, hits give low values",0.972
same,normalized growth,"locus YPL106C, strain sse1, hits give low values",1.04
same,normalized growth,"locus YPL240C, strain hsp82, hits give low values",1
same,normalized growth,"locus YPL241C, strain CIN2, hits give low values",0.986
same,normalized growth,"locus YPL256C, strain CLN2, hits give low values",0.99
same,normalized growth,"locus YPR119W, strain clb2, hits give low values",0.993
same,normalized growth,"locus YPR141C, strain kar3, hits give low values",1.01
same,normalized growth,"locus YPR163C, strain tif3, hits give low values",0.996
same,normalized growth,"locus YPR167C, strain met16, hits give low values",0.99
same,normalized growth,"strain wtn01, hits give low values",1.05
